Assay outcomes: PubChem BioAssay, National Center for Advancing Translational Sciences (NCATS)
HT1080 IDH1KD tx = HT-1080 IDH1 knockdown cell toxicity (counter line); HT-1080 IDH1 knockdown viability, ATP luminescence, 48 h; Potency, µM (series often up to 46.1 µM), without a hit: at the top dose activity, negative = toxicity, usual class: cytotoxic; 2% of 360,000 active; AID 686971;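 also: 0% = DMSO wells and -100% = cell-free medium wells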
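Cytotoxicity counter-line: IDH1KD HT-1080, 48 h, CellTiter-Glo. Curves classed by r2, magnitude and activity.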
KB-3-1 tox = KB-3-1 parental cell cytotoxicity; Potency, µM (top dose mostly 46.1 µM), most hits filed as cytotoxic; 1.4% of 400,000 active; AID 1347075; KB-3-1 viability, CellTiter-Glo ATP luminescence, 72 h; also: % is scaled to controls: 0 for no effect and ±100 for the full control effect; nearly all actives have a fitted effect of over 60% in size
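Parental KB-3-1 viability, qHTS format: 72 h compound exposure, 37 °C; CellTiter-Glo; media-only wells and DMSO plates as controls; concentration-effect fits on corrected data.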
HT1080NT lethal = kills 2HG-producing HT-1080-NT fibrosarcoma cells; HT-1080-NT fibrosarcoma viability, CellTiter-Glo ATP luminescence, 48 h; Potency, µM (top dose mostly 46.1 µM), for inactives: at the highest dose activity, negative = less viability, hits mostly cytotoxic; 1.6% of 360,000 active;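 also: NT is the 2HG producing partner of a matched IDH1 knockdown line; 0% = DMSO-treated cells and -100% = media-only wells without cells; nearly all actives have a fitted effect of over 55% in size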
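Viability of the 2HG-overproducing fibrosarcoma line after 48 hours of compound exposure at 37 degrees C was determined by luminescence with CellTiter-Glo, and concentration-effect curves were then fitted and categorized.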
KB-V1 MDR tox = KB-V1 MDR subline cytotoxicity | KB-V1 MDR cells viability, CellTiter-Glo, 72 h | Potency, µM (top dose mostly 46.1 µM), actives largely listed as cytotoxic | 3.4% of 400,000 active | AID 1347076; also: % is scaled to controls: 0 for no effect and ±100 for the full control effect; nearly all actives have a fitted effect of over 60% in size
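Cells of the MDR subline KB-V1 are plated, dosed with compound at multiple concentrations, and incubated 72 h at 37 degrees C; CellTiter-Glo is then added and luminescence read after 10 min.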
MCF10A rereplic = DNA re-replication induction in MCF 10a cells; MCF 10A DNA re-replication, Hoechst nuclear intensity, 48 h; 2.9% of 350,000 active; Potency, µM (top dose mostly 46.1 µM), inactives show at the top dose activity, positive = re-replication, most hits filed as activators; also: % of control where 0% means no effect; nearly all actives have a fitted effect of over 50% in size
SW480 rerep = induces DNA re-replication in SW480 colon adenocarcinoma cells; SW480 DNA re-replication, Hoechst DNA content imaging, 48 h; Potency, µM (top dose mostly 46.1 µM), for inactives: at the top dose re-replication activation, most hits filed as activators; 1.8% of 340,000 active; also: % of control where 0% means no effect; nearly all actives have a fitted effect of over 55% in size
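DNA re-replication was detected as more nuclei of elevated Hoechst intensity after 48 hr exposure to compound (23 nL pinned per well of 250 cells).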
Active calls of the source: *; i = inactive; ? = inconclusive; . = no result given; ! = not active in a repeat; [ ] = remark or other dose. This is a sample that favours compounds with a hit; in the whole collection about 8% have one here. Calls follow the shape of the dose curve; as a rule, active = well fitted curve in the direction sought with a large enough effect; inconclusive = small, poorly fitted or top-dose-only effect, or another doubt; inactive = no such curve, though single readings can be large; an effect the other way counts as inactive or inconclusive. Potency is read from the fitted curve at half-maximal effect.

SMILES	HT1080 IDH1KD tx	KB-3-1 tox	HT1080NT lethal	KB-V1 MDR tox	MCF10A rereplic	SW480 rerep
Cc1ccc(-c2cc(-c3ccccc3C)[nH]n2)c(O)c1	18µM*	21µM*	21µM*	13µM*	?	?
Cc1ccc(NC(=O)Cn2cccc2C2=NC(c3ccccc3)CO2)cc1C (stereo not given)	0%	?	0%	15µM*	?	?
CCN(C[C@H]1N[C@@](Cc2ccccc2)(C(=O)OC)[C@H]2C(=O)N(C)C(=O)[C@@H]12)C(=O)c1ccc(C(C)(C)C)cc1	-7%	i	9%	i	-14%	-1%[9.22 µM]
CC(C)C(=O)NNc1ccccc1	-8%	i	?	i	4%	2%
CCOC(=O)C1=C(O)/C(=C/c2ccc(-c3ccccc3C(=O)O)o2)SC1=Nc1ccc(C)cc1	-26%	i	-1%	i	13µM*	?
Cc1nn2c(N3CCOCC3)cc(C(C)C)nc2c1-c1ccccc1	11%	i	6%	i	-1%	-6%
Cc1ccccc1N=C(c1ccccc1)C1C(=O)c2ccccc2C1=O	?	?	?	21µM*	.	.
COC(=O)c1cc(=O)n(-c2ccc(F)cc2)c(=Nc2ccc(F)cc2)s1	?	?	?	?	5.2µM*	?
Cc1nc(N2CCCCC2)c2c(C)c(C(=O)Nc3cccc(C(F)(F)F)c3)sc2n1	-10%	i	?	i	18µM*	-149%
CCC(C)(C)n1nnnc1C(c1ccccc1OC)N1CCN(C(=O)c2ccco2)CC1 (stereo not given)	13%	i	3%	?	-8%	-9%
CN(CC(=O)OCC(=O)NC1CCCC1)S(=O)(=O)c1ccc(Cl)cc1	-1%	?	-4%	i	-1%	?
COc1ccc(C(=O)Nc2ccc(-c3ccc(NC(=O)c4ccc(OC)cc4)c(OC)c3)cc2OC)cc1	-4%	i	-3%	i	2.3µM*	-124%
CC(C)CCNC(=O)c1cccc(S(=O)(=O)N2CCc3ccccc32)c1	-26%	i	-4%	i	15%	15%
COC(=O)C1=C(C)NC(C)=C(C(=O)OC)C1c1ccc(-c2cccc(Cl)c2Cl)o1	-28%	i	-18%	16µM*	?	14%
C=CCN(c1ccccc1Cl)S(=O)(=O)c1cccc(C(=O)NCCc2ccc(OC)cc2)c1	-15%	23µM*	-1%	2.3µM*	30%	12%
O=C(c1ccc(C(F)(F)F)cc1)C1CCCN(C(=O)CCc2ccncc2)C1 (stereo not given)	-26%	i	-18%	i	?	1%
CCOc1cc(/C=C2\CN(CC)C/C(=C\c3ccc(O)c(OCC)c3)C2=O)ccc1O	2.9µM*	?	2.6µM*	?	?	?
Cc1ccc2nc(Cl)nc(-c3ccccc3)c2c1	-20%	i	-15%	?	4%	-4%
O=c1cc(-c2cccc(F)c2)[nH]c2ccccc12	1.5µM*	0.37µM*	1.8µM*	?	1.3µM*	1.3µM*
COc1ccc(NC(=O)CCNC(=O)C2CCN(S(=O)(=O)c3ccc(OC)cc3)CC2)cc1	4%	i	4%	i	16%	?
O=C(Cc1ccc(Cl)cc1)Nc1ccccc1C(=O)N1CCCC1	0%	i	-4%	i	-3%	-3%
Cc1ccc(N(C)S(=O)(=O)c2cccc(C(=O)Nc3nc4ccccc4[nH]3)c2)cc1	-27%	?	-4%	2.3µM*	?	?
COc1ccc(C(=O)N2CCN(S(=O)(=O)c3ccc(Cl)cc3)CC2)cc1OC	1%	i	5%	15µM*	2%	1%
CC[N+](CC)(CC)c1ccc(/C=C/c2ccc3ccccc3n2)cc1	.	1.8µM*	.	i	.	.
Cc1nc(NCC2CCCO2)nc2c1C(=O)CC(C)(C)C2 (stereo not given)	5%	i	-13%	21µM*	?	2%
SMILES	HT1080 IDH1KD tx	KB-3-1 tox	HT1080NT lethal	KB-V1 MDR tox	MCF10A rereplic	SW480 rerep
COc1cccc(-c2nnc(NC(=O)c3ccco3)s2)c1	13%	i	16%	i	-4%	-6%
O=C(O)C(c1ccccc1)N1C(=O)c2cccc3cccc(c23)C1=O (stereo not given)	-9%	i	-3%	i	3%	-1%
Cc1ccc(OCC(=O)N/N=C/c2cn(C)c3ccccc23)cc1	0%	i	3%	i	?	-21%
O=C(CN(Cc1ccccc1)S(=O)(=O)c1ccc2c(c1)OCCO2)N/N=C/c1ccc(F)cc1	-9%[9.24 µM]	i	?	i	4%	-4%
CCc1ccc(NC(=O)Cn2c(=O)n(-c3cc(OC)c(OC)c(OC)c3)c(=O)c3ccccc32)cc1	.	i	.	i	.	.
COc1cc(C2C3=C(COC3=O)Oc3cc4c(cc32)OCO4)ccc1OC(C)=O (stereo not given)	5.8µM*	0.82µM*	?	2.1µM*	?	3.7µM*
Cc1cc(C)c(S(=O)(=O)/N=C2\C=C(Nc3ccc(C(=O)O)cc3)C(=O)c3ccccc32)c(C)c1	4.1µM*	?	8.2µM*	i	17%	?
CC(=O)c1cccc(CN2CCCC(C(=O)Nc3ccc(-c4ccco4)cc3)C2)c1 (stereo not given)	?	i	-10%	i	?	8.2µM*
COCCN(Cc1cc2cc3c(cc2nc1Cl)OCO3)C(=O)Nc1ccc(F)cc1	17%	16µM*	-4%	?	-6%	19%
c1ccc(CNc2ncnc3sc4c(c23)CCCC4)nc1	-4%	i	-4%	8.2µM*	6%	-1%
Cc1ccc(S/C=C\C(=O)c2ccccc2)cc1	13µM*	i	22µM*	?	4.1µM*	?
Cc1cccc(N=C2NN=C(c3ccc4c(c3)OCCO4)CS2)c1	?	i	?	i	?	?
O=C(Nc1ccccc1)Nc1nnc(-c2ccncc2)s1	.	18µM*	.	?	.	.
C/C=C(\C)CN1CCC(n2nccc2NC(=O)CCc2ccccc2)CC1	-1%	i	0%	i	8%	-3%
O=C(CCc1cccc(Cl)c1)NC1CCCN(Cc2ccccc2F)C1 (stereo not given)	0%	i	-1%	i	1%	7%
COc1cccc(N(C(=O)c2ccco2)c2nc(-c3sc(NC(=O)c4ccco4)nc3C)cs2)c1	-24%	5.8µM*	-15%	i	?	?
CCOc1ccc(Nc2nc(NCC3CCCO3)c3ccccc3n2)cc1 (stereo not given)	?	?	18µM*	?	?	?
Oc1cc(Nc2cccnc2)cc2cccnc12	.	21µM*	.	i	?	?
FC(F)(F)c1cc(-c2cccs2)nc2cc(-c3ccccc3)nn12	5%	i	-1%	i	16µM*	?
CC(=O)OCCCNc1cc(Sc2nc3ccccc3s2)c2nonc2c1[N+](=O)[O-]	1%	i	-4%	i	?	12%
